# Reference: PubChem BioAssay (Tox21)
# “And” between values parts separate entries of the source, which are not always exact repeats. Identical values can stand only once. Results filed as inconclusive are left out. Entries that show only a call come without a potency. Values without a mark were called inactive. The source made the active and inactive calls. The call rests on the fitted dose curve; in most records, active means well fitted cell-killing curve with a large enough effect in the repeat runs; inconclusive means weak or mixed curves; inactive means flat fitted curve, though single readings scatter.
# Assay: qHTS assay to identify small molecule antagonists of the estrogen related receptor (ERR) signaling pathway from Tox21 library - cell viability counter screen (AID 1224834); further: nearly all actives have a fitted effect of over 30% in size
# Conditions: ERR reporter cells viability, CellTiter-Fluor, 17.5 h; series mostly up to 92.4 µM
# Source text: National Center for Advancing Translational Sciences [NCATS]
# NIH Chemical Genomics Center [NCGC]
# U.S. Environmental Protection Agency [EPA]
# National Institutes of Environmental Health Sciences [NIEHS]
# National Toxicology Program [NTP]
# U.S. Food and Drug Administration [FDA]
# Estrogen related receptors (ERRs), the first orphan nuclear receptors discovered, play an important role in the control of cellular energy metabolism. ERRs are required for high-energy production in response to the environmental challenges. ERR-alpha was also identified as an adverse marker for breast cancer progression; ERR-alpha-positive tumors have a poor prognosis. To screen and to identify environmental compounds that perturb the ERR signaling pathways could provide valuable information for potential therapeutic or preventive measures in the treatment of metabolic disease. To differentiate true ERR antagonists or agonist from cytotoxic substances, the assay is multiplexed with cell viability assay.
# Tox21 Assay Protocol Summary:
# The ERR cells were dispensed at 2,000 cells/5 ul/well in 1536-well white plates using a Multidrop dispenser. After the assay plates were incubated at a 37 C/5% CO2 incubator for 6 hours, 23 nL of compounds dissolved in DMSO, positive and negative controls or DMSO only was transferred to the assay plate by a pin tool. The plates were incubated at 37 C for 17.5 hours. 1 ul/well of CellTiter-Fluor reagent was added into the assay plates using a Flying Reagent Dispenser. After 30-minute incubation at 37 C/5% CO2, the fluorescence intensity in the plates was measured using a ViewLux plate reader.
# Potency means the concentration at half of the fitted maximal effect.
Compound,Potency,"viability change, negative = cytotoxic"
N=C(N)[Se],inactive,
CCN1CCCC1CNC(=O)C(O)(c1ccccc1)c1ccccc1 (stereo not given),inactive,
CCCOC(=O)Cc1ccc(OCC(=O)N(CC)CC)c(OC)c1,inactive,
C=CC1(C)OC(=O)N(c2cc(Cl)cc(Cl)c2)C1=O (stereo not given),inactive,
CCCOc1nn(C(=O)NS(=O)(=O)c2ccccc2C(=O)OC)c(=O)n1C,inactive,
CC(=O)OCC1=C(C(=O)O)N2C(=O)[C@@H](N)[C@H]2SC1,,3.81% [at 19 µM]
Oc1ccc(Cc2ccc(O)cc2)cc1,inactive,
O=C(Cl)OCc1ccccc1,inactive,
CC(C)(O)C(Cl)(Cl)Cl,inactive,
O=C(O)CBr,inactive,
CCCCCCCC(=O)Cl,inactive,
NC(=O)OCCCc1ccccc1,inactive,
O=c1[nH]c2ccccc2n1C1CCNCC1,inactive,
O=P(O)(O)c1ccccc1,inactive,
CC1NCCOC1c1ccccc1 (stereo not given),inactive,
c1cncc([C@@H]2CCCCN2)c1,inactive,
NNCc1ccccc1,inactive,
CC(C)[C@]12CC(=O)[C@H](C)[C@H]1C2,inactive,
C#CCOC(=O)/C=C(C)/C=C/CC(C)CCCC(C)C (stereo not given),inactive,
O=C(O)c1c(Cl)ccc2cc(Cl)cnc12,inactive,

Compound,Potency,"viability change, negative = cytotoxic"
CCSC(=O)Cl,inactive,
CCN[C@@H](C)Cc1ccccc1,inactive,
C=C(Cl)CSC(=S)N(CC)CC,inactive,
CCOC(=O)COc1ccc(Cl)cc1Cl,inactive,
COc1ccccc1OC,inactive,
CCN(CCO)CCn1c(Cc2ccccc2)nc2c1c(=O)n(C)c(=O)n2C,inactive,
CCCCCCC1CCOC1=O (stereo not given),inactive,
COC[C@@H](NC(C)=O)C(=O)NCc1ccccc1,inactive,
COC1=CC(=O)O[C@@H](/C=C/c2ccccc2)C1,inactive,
CCC1(c2ccccc2)C(=O)N(COC)C(=O)N(COC)C1=O,inactive,
Cc1ccc(-c2nc3ccc(C)cn3c2CC(=O)N(C)C)cc1,inactive,
O=c1[nH]c2ccccc2o1,inactive,
C[C@H]1CCCC(=O)CCC/C=C/c2cc(O)cc(O)c2C(=O)O1,26.3 µM (active) and 17.8 µM (active),
CCN(CCO)CCO,inactive,
Cn1c(CCCC(=O)O)nc2cc(N(CCCl)CCCl)ccc21,inactive,
CCOC(=O)C(Cl)Cc1cc(-n2nc(C)n(C(F)F)c2=O)c(F)cc1Cl (stereo not given),inactive,
CC(O)CCl (stereo not given),inactive,
CC[C@H](N)c1ccccc1,inactive,
BrCCc1ccccc1,inactive,
ClCC1CO1 (stereo not given),inactive,
